The record followed here is paper PMC4336329 (PLoS ONE, 2015).

Hit rate of the full screen: of about 310,000 compounds, about 14,000 (4.5%) showed an effect of 50% or more. Effects have a minus sign here. For the sample, strong results were picked, then their nearest neighbours and some compounds at random.
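Further: peak tail current of the secondary pulse compared with the same well before compound.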

human ether-à-go-go-related gene (hERG) potassium channel, sequence (Q12809 whole entry, looked up): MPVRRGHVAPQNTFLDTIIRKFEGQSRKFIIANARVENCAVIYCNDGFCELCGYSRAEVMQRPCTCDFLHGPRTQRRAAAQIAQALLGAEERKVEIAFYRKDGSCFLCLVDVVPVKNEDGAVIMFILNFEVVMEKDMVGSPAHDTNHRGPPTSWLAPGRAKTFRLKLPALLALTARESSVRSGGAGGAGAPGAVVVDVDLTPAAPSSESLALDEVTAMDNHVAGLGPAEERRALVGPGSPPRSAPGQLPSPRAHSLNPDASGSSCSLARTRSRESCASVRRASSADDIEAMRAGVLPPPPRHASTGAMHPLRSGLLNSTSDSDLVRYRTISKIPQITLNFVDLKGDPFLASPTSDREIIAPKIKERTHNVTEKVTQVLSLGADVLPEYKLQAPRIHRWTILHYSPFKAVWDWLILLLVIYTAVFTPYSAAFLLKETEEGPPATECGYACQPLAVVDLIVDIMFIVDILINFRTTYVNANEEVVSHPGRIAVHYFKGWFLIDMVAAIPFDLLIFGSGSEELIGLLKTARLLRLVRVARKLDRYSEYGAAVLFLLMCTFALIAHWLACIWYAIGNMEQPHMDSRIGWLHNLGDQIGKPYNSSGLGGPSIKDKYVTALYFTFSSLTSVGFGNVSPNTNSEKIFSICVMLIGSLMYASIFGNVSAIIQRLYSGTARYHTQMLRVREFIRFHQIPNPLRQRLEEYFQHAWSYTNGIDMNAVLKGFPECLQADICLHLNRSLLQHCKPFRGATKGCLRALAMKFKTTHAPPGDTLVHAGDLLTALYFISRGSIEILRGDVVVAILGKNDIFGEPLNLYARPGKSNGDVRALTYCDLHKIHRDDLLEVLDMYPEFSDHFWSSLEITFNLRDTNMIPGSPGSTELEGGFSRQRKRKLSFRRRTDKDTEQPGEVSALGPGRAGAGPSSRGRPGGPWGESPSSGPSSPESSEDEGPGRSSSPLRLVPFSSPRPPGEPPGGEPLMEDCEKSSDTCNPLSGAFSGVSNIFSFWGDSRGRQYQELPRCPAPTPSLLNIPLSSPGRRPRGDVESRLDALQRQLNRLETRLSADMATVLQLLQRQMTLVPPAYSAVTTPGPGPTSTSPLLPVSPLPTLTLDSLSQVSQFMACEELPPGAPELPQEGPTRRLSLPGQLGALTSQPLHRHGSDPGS

This assay has as its target human ether-à-go-go-related gene (hERG) potassium channel (human, UniProt Q12809). Briefly: primary screen, population patch clamp on CHO cells stably expressing hERG; higher = less effect of the substance.
For the molecule `c1ccc2c(CN3CCCCCCC3)c[nH]c2c1`, the “hERG current change (%, negative = inhibition) at 10uM” value is on record as -22.4%.

For the molecule `COc1cc(OC)cc(OC(=O)C2CCN(C(=O)c3ccc(Cl)cc3)CC2)c1`, the “hERG current change (%, negative = inhibition) at 10uM” value stood at -33.9%. For `Cc1c(NC(=O)C(C)N(c2ccccc2)S(C)(=O)=O)c(=O)n(-c2ccccc2)n1C` (centres unmarked) the value was 18.7%. As for `CCOC(=O)c1[nH]ncc1CN1CCCC(C(=O)c2ccc(OC)cc2C)C1` (centres unmarked), the figure is -49.4%; as for `O=C(c1cc(-c2ccccc2)n[nH]1)N1CCc2c([nH]c3ccccc23)C1c1ccccn1` (centres unmarked), 14.5%; as for `COc1ccccc1CNC(=O)Cn1c(=O)oc2cc(Cl)ccc21`, 0.41%. On to `CCCCCCCCS(=O)C1CS(=O)(=O)CC1O` (centres unmarked), for which the “hERG current change (%, negative = inhibition) at 10uM” value is 5.75%. Take `Cc1ccc(OCC(=O)NC(C)c2ccc(Cl)c(Cl)c2)c([N+](=O)[O-])n1` (centres unmarked): the “hERG current change (%, negative = inhibition) at 10uM” value is recorded as -21.4%.

Regarding `Cc1cc(C(=O)Nc2ccc(Nc3ccccc3)cc2)ccc1[N+](=O)[O-]`, the “hERG current change (%, negative = inhibition) at 10uM” value was 17.3%. Consider `CSCC[C@H](NC(=O)N1CCn2c1nc1ccccc12)C(=O)NCc1ccc(C)cc1`, for which the “hERG current change (%, negative = inhibition) at 10uM” value is on record as -13.3%. For `CCO[C@H]1OC(C(=O)NCc2nc3ccccc3[nH]2)=C[C@@H](c2cn(C(C)=O)c3ccccc23)[C@@H]1CCCO`, the “hERG current change (%, negative = inhibition) at 10uM” value is -49.7%. Regarding `CC(=O)c1cc(C#N)c(Oc2cc(C)cc(C)c2)nc1C`, the “hERG current change (%, negative = inhibition) at 10uM” value is -4.94%.

Take `OCCC1CN(Cc2ccc(F)cc2)CCN1CCc1ccccc1` (centres unmarked): the “hERG current change (%, negative = inhibition) at 10uM” value was -74.2%. For `COc1cccc(CC(=O)NCC2(N3CCCCC3)CCCCC2)c1` the value was 25%. Consider `CC(C)CCN1CCN(Cc2cnc(-c3ccccc3)s2)CC1CCO` (centres unmarked), for which the “hERG current change (%, negative = inhibition) at 10uM” value is -56.6%. For `C=CCn1c(O)c(C=Nc2ccc(N(CC)CC)cc2)c(=O)[nH]c1=O` the value was -7.13%; for `O=C(/C=C/c1ccc(F)cc1)Nc1cc(S(=O)(=O)N2CCOCC2)ccc1N1CCCC1`, -70.9%. For `CCN1/C(=C\C=C2\C(=O)N(C)C(=S)N2C)Sc2ccccc21` the value was 24%. For the molecule `CC[N+](CC)(CC#Cc1ccccc1)CC(=O)c1ccc(Cl)cc1`, the “hERG current change (%, negative = inhibition) at 10uM” value is given as -60.3%.

Regarding `Cc1nnc(NC(=O)CN2CCN(Cc3ccccc3Cl)CC2)s1`, the “hERG current change (%, negative = inhibition) at 10uM” value was 6.08%. For `C[C@@H](O)c1nc2ccccc2n1N` the value was 9.12%. As for `CC(C)(C)NC(=O)CN(c1cccc([N+](=O)[O-])c1)S(=O)(=O)c1ccccc1`, the figure is -11.5%. `COc1ccc(-c2[nH]ncc2CN2CCC(N3CCSCC3)CC2)c(F)c1`: the “hERG current change (%, negative = inhibition) at 10uM” value is given as 1.98%. As for `COc1ccc(CC(=O)N(C)C2CCCN(Cc3ccccc3F)C2)cc1OC` (centres unmarked), the figure is -4.9%; as for `CCOC(=O)C1(Cc2ccccc2Cl)CCN(C(=O)CCn2ccnc2C)CC1`, -52.6%; as for `Cc1cc(C)nc(NC(=O)CSc2nc3ccccc3s2)n1`, 2.88%. For `FC(F)(F)c1cnc(N2CCN(C(=S)NCc3ccccc3)CC2)c(Cl)c1` the value was -11.3%; for `CC(=O)N1N=C(c2ccccc2)CC1c1ccccc1[N+](=O)[O-]` (centres unmarked), 2.95%.

Regarding `COC(=O)c1ccc(CN2CCC(CO)(Cc3cccc(OC)c3)CC2)cc1`, the “hERG current change (%, negative = inhibition) at 10uM” value is recorded as -66.1%. With `COC(=O)c1ccc(NC(=S)NC2CCc3ccccc32)cc1` (centres unmarked), the “hERG current change (%, negative = inhibition) at 10uM” value is reported as -13.9%. As for `CC1(c2ccc(OC(F)F)cc2)NC(=O)N(CC(=O)Nc2ccc(F)cc2)C1=O` (centres unmarked), the figure is -45.5%; as for `COc1ccc(OC)c(C2N(c3cc(C)on3)C(=O)C3CCCN32)c1` (centres unmarked), 10.8%. `COc1ccc(O)c(C(=O)c2coc(=N)c(C(=O)Nc3ccc(SC(F)F)cc3)c2)c1`: the “hERG current change (%, negative = inhibition) at 10uM” value is -69.9%. As for `CCN1CCN(CCNC(=O)CCCn2nc(C)c3c(C)n(-c4ccc(C)cc4)nc3c2=O)CC1`, the “hERG current change (%, negative = inhibition) at 10uM” value is given as 0.678%. For `C=CCc1c(C)nc(C)nc1N/N=C/c1ccc([N+](=O)[O-])cc1.Cl` the value was -56.3%; for `Cc1ccc(S(=O)(=O)Cn2nnnc2C(C(C)C)N2CCC(C(N)=O)CC2)cc1` (centres unmarked), 19%; for `O=C(C[n+]1ccn(CCCNP2(=O)C=C(c3ccccc3)OC(c3ccccc3)=C2)c1)c1cccs1.[Br-]`, -44.7%. For `COc1ccc(OC)c(CN2CCN(C(=O)CNC(=O)c3cc(C)cc(C)c3)CC2)c1` the value was -42.7%; for `CC(=O)Nc1nc(-c2ccc(Cl)cc2)nc(C)c1C(C)=O`, -19.8%; for `COc1cc(S(=O)(=O)N2CCN(C)CC2)c(OC)cc1Cl`, 13.2%. As for `Cc1ccc(CCNC(=O)C23CN(Cc4ccccc4)CC2C(c2cccc([N+](=O)[O-])c2)=NO3)cc1` (centres unmarked), the figure is -14.8%.
